# Screening results (PubChem)
# CHX counter: affects cycloheximide protein synthesis inhibition readout, counter-screen. 300,000 compounds, 12% hits. cell reporter, cycloheximide protein synthesis inhibition counterscreen. max response, %; in the data active = max response mostly above about 13%, no sharp cut-off; inactive = mostly below about 14%; also: read at 38.3 µM for the half of the compounds with a filed dose; 0% is about no effect
# Shiga inhibitor: blocks Shiga toxin action in Vero cells. Vero cells, Shiga toxin protein synthesis inhibition reporter. inhibition, % at 38.7 µM. 290,000 compounds, 9.2% hits; in the data active = inhibition mostly above about 28%, no sharp cut-off; inactive = mostly below about 43%; also: 0% is about no effect
# Pf growth 96h: P. falciparum growth inhibition at 96 hour, primary screen for plastid delayed-death inhibitors. Potency, µM (doses to about 28.7 µM), for the others: top-dose activity change, negative = inhibition, actives largely listed as inhibitors. P. falciparum luciferase reporter growth, 96 h. 320,000 compounds, 6.9% hits. AID 504834; also: potency is read from the fitted curve at half-maximal effect; % is scaled to controls: 0 for no effect and ±100 for the full control effect
#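 Readout is luminescence from an integrated firefly luciferase in P. falciparum. Red cells, 2% hematocrit and 0.05% parasitemia final, were cultured with compound through two parasite generations (96 hours) at 37 C, 5% CO2.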
# LASV entry inh: Lassa virus entry inhibition; 300,000 compounds, 1.2% hits; Lassa virus pseudotype entry inhibition, cell reporter; Potency, µM (titrated, usually from 37.9 µM), inactives show at the highest dose activity change, negative = inhibition, most hits filed as inhibitors; calls by dose curve; tested in HEK293 cells; also: potency is read from the fitted curve at half-maximal effect; % is scaled to controls: 0 for no effect and ±100 for the full control effect; nearly all actives have a fitted effect of over 50% in size
# Pf growth 48h: inhibits P. falciparum growth in the first generation, 48 h; Potency, µM (top dose mostly 28.7 µM), without a hit: at the highest dose activity change, negative = inhibition, actives largely listed as inhibitors; P. falciparum luciferase growth in erythrocytes, 48 h; AID 504832; 310,000 compounds, 5.9% hits; also: potency is read from the fitted curve at half-maximal effect; % is scaled to controls: 0 for no effect and ±100 for the full control effect
#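 Compounds are pin-transferred into medium, infected erythrocytes (2% hematocrit, 0.1% parasitemia final) are added, and plates sit one parasite generation at 37 C in 5% CO2. Detection reagent is then added and luminescence measured.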
# MARV entry inh: Marburg virus entry inhibition; Marburg virus pseudotyped entry inhibition, cell reporter; Potency, µM (series often up to 37.8 µM), for the others: top-dose activity change, negative = inhibition, usual class: inhibitors; 300,000 compounds, 1.8% hits; AID 540276; calls by dose curve; tested in HEK293 cells; also: potency is read from the fitted curve at half-maximal effect; % is scaled to controls: 0 for no effect and ±100 for the full control effect
# An asterisk follows results filed as active; i = inactive; ? = inconclusive; . = no result shown; + = active, no number; ! = not active in a repeat; [ ] = another dose, or the depositor's remark. Shown are actives, neighbours in structure and some others; about 19% of the full set was active somewhere. Unless noted, calls follow the shape of the dose curve; as a rule, active = well fitted inhibition curve with a large enough effect; inconclusive = small, poorly fitted or top-dose-only effect, or another doubt; inactive = no such curve, though single readings can be large or run the other way.
SMILES,CHX counter,Shiga inhibitor,Pf growth 96h,LASV entry inh,Pf growth 48h,MARV entry inh
C/C(=N\n1nnnc1Nc1ccccc1)c1ccc(N)cc1,26.2*,32.7,172.1%,.,15.6%,0.0%
COc1ccc(N=C2C(=Nc3ccc(OC)cc3)N(c3ccc(N(C)C)cc3)C(=S)N2c2ccc(OC)cc2)cc1,0.9,-6.5,.,-4.5%,4.9%,?
COc1ccc(C2C(C(C)=O)=C(C)N=c3s/c(=C\c4cc(C)n(C)c4C)c(=O)n32)c(OC)c1 (stereo unspecified),-2.8,15.1,8.28µM*,?,9.28µM*,?
CC(C)CN1C(=O)/C(=C/c2cccs2)NC1=S,11.3,13.2,-20.7%,-6.5%,-19.4%,?
CC(NC(=O)/C=C/c1ccco1)c1nc2ccccc2n1Cc1cccc(Cl)c1 (stereo unspecified),53.7*,66.6*,?,?,13.1µM*,-1.1%
CC(C)c1ccc(/C=N/Nc2ccc(C(=O)O)cc2)cc1,2.3,9.1,-22.6%,0.651µM*,43.2%,1.46µM*
O=C(Nc1ccc(S(=O)(=O)N2CCOCC2)cc1)C1CCN(S(=O)(=O)c2ccccc2)CC1,.,.,2.94µM*,3.3%,?,-0.8%
O=S(=O)(c1cnc[nH]1)N1CCN(c2ccc(F)cc2)CC1,-1.4,-5.6,42.8%,.,15.5%,.
COc1ccc(-c2nc3c4ccccc4[nH]c(=O)n3n2)cc1,23.6*,54.7*,?,9.9%,-27.8%,?
Nc1cccc(/C=C/C(=O)O)c1,-1.3,2.4,101.0%,.,38.2%,.
COc1ccc(-n2c(C)nnc2SCc2nc(-c3ccc(OC)c(OC)c3)no2)cc1,.,.,.,?,.,-0.4%[46.1 µM]
COc1ccccc1OCc1ccc(C(=O)N2CCOCC2)o1,-0.6,16.1,18.4%,-1.1%,37.1%,-2.5%
CCN(CC)c1ccc2cc(-c3nc4ccccc4[nH]3)c(=O)oc2c1,49.2*,81.5*,213.8%,?,133.7%,?
CCOC(=O)/C(C#N)=C/c1cn(CCC(=O)O)nc1-c1ccc(OC)cc1,0.5,-4.4,?,-1.1%,-20.8%,14.1%[46.1 µM]
CCS(=O)(=O)NCc1csc(-c2ccccc2)n1,14.8*,9.9,48.0%,.,38.9%,.
COCC(=O)Nc1ccc(N(C)C)cc1,12.7,39.1,.,-4.1%,30.3%,-2.7%
COc1ccc(-c2cc(=O)n3[nH]cnc3n2)cc1,.,.,.,24.4%[46.1 µM],.,.
Oc1cc(CNCc2ccccc2)c(O)cc1CNCc1ccccc1,.,.,.,0.4%[46.1 µM],.,-8.7%[46.1 µM]
C/C(=N\NC(=O)c1cccs1)C(C)(C)C,70.5*,57.0*,55.1%,?,101.7%,?
O=C(N/N=C/c1ccc(F)cc1)c1cccc(NC(=O)c2ccc(F)cc2)c1,33.7*,99.7*,?,?,?,-13.8%[46.1 µM]
COc1ccc(C2C(C(C)=O)=C(C)N=c3s/c(=C\c4ccco4)c(=O)n32)c(OC)c1 (stereo unspecified),-3.9,19.3,-5.2%,-12.2%,?,-26.9%
O=C(O)c1cccc(N/N=C/c2ccc(F)c(F)c2)c1,94.7*,+,i,3.98µM*,i,?
Cc1nc(-c2ccc(Cl)cc2)sc1C(=O)O,24.6,91.3*,0.0%,3.3%,120.5%,?
CSC(=NC#N)N1CCN(c2ccc([N+](=O)[O-])cc2)CC1,5.9,17.8,-17.1%,11.1%,?,-2.4%[46.1 µM]
Cc1ccc(-c2nnc(NC(=O)c3ccco3)o2)c(C)c1,.,.,-23.8%,-21.6%[46.1 µM],?,?
SMILES,CHX counter,Shiga inhibitor,Pf growth 96h,LASV entry inh,Pf growth 48h,MARV entry inh
C=C(C)C1(O)OC(=O)C=C1OC (stereo unspecified),8.5*,14.2,?,.,?,.
CCCCCOC(=O)C1=C(C)Nc2ncnn2C1c1cccs1 (stereo unspecified),-1.4,4.1,.,20.6µM*,?,?
COc1ccc(NC(=S)NNC(=O)CCn2cc([N+](=O)[O-])cn2)cc1,10.8,33.9,45.6%,15.9%,-2.1%,3.3%[46.1 µM]
CC(C)c1ccc(-n2c(O)c(C=NC(CCS(C)=O)C(=O)O)c(=O)[nH]c2=S)cc1 (stereo unspecified),8.6,-3.1,7.1%,.,15.8%,.
Cc1cc(Br)ccc1NC(=O)C1CCCN(S(=O)(=O)c2cccc3nonc23)C1 (stereo unspecified),.,.,.,-20.9%[46.1 µM],.,0.2%[46.1 µM]
CSC1=NC(C(Cl)(Cl)Cl)N=C(c2ccc(C)cc2)N1 (stereo unspecified),-6.2,-8.0,?,-29.3%,11.7µM*,-20.3%[46.1 µM]
